Reference: PubChem BioAssay (NCI)
This is part of a sample that, as a whole, favours compounds with a hit. Of some 79,000 tested, about 15% had one in any assay. Calls of active or inactive are those of the source. No stated cut-off is given here; in the data, active means growth inhibition above about 70%; inactive means the rest.

Legend:
[1] = NCI Yeast Anticancer Drug Screen. Data for the rad52 strain (AID 147);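 further: 0% = growth of vehicle-treated control cultures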; details: S. cerevisiae rad52 mutant growth inhibition, active compounds read high
Method in brief: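 Yeast strain carrying a DNA damage repair alteration was exposed to test compounds. Growth inhibition was measured relative to vehicle-treated controls.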

[2] = NCI Yeast Anticancer Drug Screen. Data for the wt1 strain (AID 149);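 further: 0% = growth of vehicle-treated wt1 cultures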; details: S. cerevisiae wt1 strain (SPY 50644) growth inhibition, active compounds read high
Method in brief: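 Vehicle-normalised growth inhibition; strain wt1; compound exposure.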

[3] = NCI Yeast Anticancer Drug Screen. Data for the rad50 strain (AID 155);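 further: 0% = growth of vehicle-only cultures of the same strain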; details: S. cerevisiae rad50 strain growth inhibition, active compounds read high
Method in brief: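 A DNA repair-deficient yeast mutant serves as the test organism; compound-induced growth inhibition is calculated against vehicle-treated cells.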

[4] = NCI Yeast Anticancer Drug Screen. Data for the mec2-1 strain (AID 157); details: S. cerevisiae mec2-1 strain, active compounds read high
Method in brief: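 mec2-1 yeast strain, carrying an alteration in DNA damage repair or cell cycle control, was exposed to compounds; growth inhibition was measured relative to vehicle-treated controls.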

[5] = NCI Yeast Anticancer Drug Screen. Data for the rad14 strain (AID 159);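 further: 0% = growth of vehicle-treated control cultures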; details: S. cerevisiae rad14 strain growth inhibition, active compounds read high
Method in brief: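 Vehicle-treated cultures served as the baseline for growth inhibition of a DNA repair-mutant yeast strain exposed to each compound.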

[6] = NCI Yeast Anticancer Drug Screen. Data for the sgs1 mgt1 strain (AID 161);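 further: 0% = growth of cultures given vehicle only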; details: S. cerevisiae sgs1 mgt1 strain, active compounds read high
Method in brief: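 Percent growth inhibition was derived by comparing compound-exposed mutant yeast with vehicle-exposed cultures. The strain carries alterations in DNA damage repair.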

[7] = NCI Yeast Anticancer Drug Screen. Data for the CLN2oe strain (AID 163);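 further: 0% = growth of vehicle-only control cultures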; details: S. cerevisiae CLN2oe strain, active compounds read high
Method in brief: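 Yeast cells carrying a defined cell-cycle control alteration were exposed to test compounds. Growth inhibition was scored against vehicle-treated control cultures.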

[8] = NCI Yeast Anticancer Drug Screen. Data for the cln2 rad14 strain (AID 165);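 further: 0% = growth equal to vehicle treated cultures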; details: S. cerevisiae cln2 rad14 strain, active compounds read high
Method in brief: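 Yeast carrying cln2 and rad14 alterations (cell cycle control and DNA damage repair) were exposed to compounds. Growth inhibition was measured against vehicle-treated controls.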

[9] = NCI Yeast Anticancer Drug Screen. Data for the bub3 strain (AID 167); details: S. cerevisiae bub3 mutant strain, active compounds read high
Method in brief: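 Inhibition values come from growth of compound-treated mutant yeast normalised to vehicle-treated controls.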

[10] = NCI Yeast Anticancer Drug Screen. Data for the wt2 strain (AID 169);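 further: 0% = growth of vehicle-treated yeast cultures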; details: S. cerevisiae wt2 strain growth inhibition, active compounds read high
Method in brief: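 Yeast cells were exposed to test compounds, and growth inhibition was measured relative to vehicle-treated controls.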

[11] = NCI Yeast Anticancer Drug Screen. Data for the mlh1 strain (AID 171);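 further: 0% = growth of vehicle-treated control cultures of the same strain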; details: S. cerevisiae mlh1 strain growth inhibition, active compounds read high
Method in brief: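 Yeast carrying a defined genetic alteration in DNA damage repair or cell cycle control were exposed to test compounds. Growth inhibition was measured relative to vehicle-treated controls.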

[12] = NCI Yeast Anticancer Drug Screen. Data for the sgs1 strain (AID 173);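 further: 0% = growth of vehicle-only control cultures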; details: S. cerevisiae sgs1 mutant, active compounds read high
Method in brief: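 Yeast mutant strains carrying defined defects in DNA damage repair or cell cycle control were exposed to test compounds. Growth inhibition was scored against vehicle-treated controls.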

[13] = NCI Yeast Anticancer Drug Screen. Data for the mlh1 rad18 strain (AID 175); details: S. cerevisiae mlh1 rad18 strain growth inhibition, active compounds read high
Method in brief: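 Growth inhibition of the yeast strain was measured after compound exposure and expressed relative to vehicle-treated controls. The strain carries defined defects in DNA damage repair.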

[14] = NCI Yeast Anticancer Drug Screen. Data for the rad18 strain (AID 177); details: S. cerevisiae rad18 mutant growth inhibition, active compounds read high
Method in brief: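 Yeast carrying a defined DNA damage repair alteration were exposed to compounds. Growth inhibition was expressed relative to vehicle-treated controls.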

[15] = NCI Yeast Anticancer Drug Screen. Data for the rad50EPP+ strain (AID 151);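 further: 0% = growth of vehicle-treated control cultures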; details: S. cerevisiae rad50 mutant strain, active compounds read high
Method in brief: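 Yeast strain carrying rad50 alteration (rad50EPP+) exposed to compounds; growth inhibition measured relative to vehicle-treated controls.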

[16] = at 5.0 µM (retest, dose inferred, filed as 0.5)
[17] = at 50.0 µM (retest, dose inferred, filed as 5.0)

Measured: growth inhibition

CN(C)CCN1C(=O)c2cccc3cc([N+](=O)[O-])cc(c23)C1=O
inactive: [1]; at 1.2 µM 22% | [1]; at 3.7 µM 58% | [1]; at 11.0 µM 63% | [2]; at 1.2 µM 16% | [2]; at 3.7 µM 0% | [2]; at 11.0 µM -9% | [2]; at 33.0 µM -4% | [2]; at 100.0 µM 23% | [3]; at 1.2 µM 13% | [3]; at 3.7 µM 35% | [3]; [16] 28% | [3]; at 11.0 µM 52% | [4]; at 1.2 µM -4% | [4]; at 3.7 µM 2% | [4]; [16] 2% | [4]; at 11.0 µM -9% | [4]; at 33.0 µM -6% | [4]; [17] 13% | [4]; at 50.0 µM 7.05% | [4]; at 100.0 µM 48% | [5]; at 1.2 µM 2% | [5]; at 3.7 µM 6% | [5]; at 11.0 µM 12% | [5]; at 33.0 µM -1% | [5]; at 100.0 µM 34% | [6]; [16] 11% | [6]; [17] 51% | [6]; at 50.0 µM -10.9% | [7]; at 1.2 µM 18% | [7]; at 3.7 µM 28% | [7]; at 11.0 µM 41% | [7]; at 33.0 µM 36% | [7]; at 100.0 µM 69% | [8]; [16] 5% | [8]; [17] 38% | [8]; at 50.0 µM -26.2% | [9]; at 1.2 µM -1% | [9]; at 3.7 µM 16% | [9]; [16] -6% | [9]; at 11.0 µM 21% | [9]; at 33.0 µM 18% | [9]; [17] 21% | [9]; at 50.0 µM -4.65% | [9]; at 100.0 µM 47% | [10]; at 1.2 µM -3% | [10]; at 3.7 µM 0% | [10]; at 11.0 µM -1% | [10]; at 33.0 µM 1% | [10]; at 100.0 µM 30% | [11]; at 1.2 µM 14% | [11]; at 3.7 µM 1% | [11]; at 11.0 µM -13% | [11]; at 33.0 µM 0% | [11]; at 100.0 µM 60% | [12]; at 1.2 µM -24% | [12]; at 3.7 µM -2% | [12]; at 11.0 µM 8% | [12]; at 33.0 µM 12% | [12]; at 100.0 µM 61% | [13]; [16] 6% | [13]; [17] 45% | [14]; at 1.2 µM 10% | [14]; at 3.7 µM 16% | [14]; at 11.0 µM 17% | [14]; at 33.0 µM 25%
active: [1]; at 33.0 µM 90% | [1]; at 100.0 µM 93% | [3]; at 33.0 µM 87% | [3]; [17] 93% | [3]; at 50.0 µM 72.6% | [3]; at 100.0 µM 94% | [14]; at 100.0 µM 80%

COc1cc(CNc2ccc(C(C)C)cc2)cc(OC)c1OC
inactive: [1]; at 1.2 µM 21% | [1]; at 3.7 µM 3% | [1]; at 11.0 µM -17% | [1]; at 33.0 µM 13% | [2]; at 1.2 µM 1% | [2]; at 3.7 µM 15% | [2]; at 11.0 µM 7% | [2]; at 33.0 µM -8% | [2]; at 100.0 µM 56% | [15]; at 1.2 µM -4% | [15]; at 3.7 µM -6% | [15]; at 11.0 µM 5% | [15]; at 33.0 µM 26% | [15]; at 100.0 µM 28% | [4]; at 1.2 µM 8% | [4]; at 3.7 µM -8% | [4]; [16] -42% | [4]; at 11.0 µM -4% | [4]; at 33.0 µM -25% | [4]; [17] 1% | [4]; at 50.0 µM 25.4% | [4]; at 100.0 µM 59% | [5]; at 1.2 µM -6% | [5]; at 3.7 µM -17% | [5]; at 11.0 µM -31% | [5]; at 33.0 µM -50% | [6]; [16] -7% | [6]; [17] 25% | [6]; at 50.0 µM 64% | [7]; at 1.2 µM -12% | [7]; at 3.7 µM -19% | [7]; at 11.0 µM -28% | [7]; at 33.0 µM -50% | [7]; at 100.0 µM -4% | [8]; [16] 6% | [8]; [17] 24% | [8]; at 50.0 µM 6.85% | [9]; at 1.2 µM -13% | [9]; at 3.7 µM -22% | [9]; [16] 13% | [9]; at 11.0 µM -26% | [9]; at 33.0 µM -6% | [9]; at 50.0 µM 65.2% | [10]; at 1.2 µM -1% | [10]; at 3.7 µM -26% | [10]; at 11.0 µM -9% | [10]; at 33.0 µM -20% | [10]; at 100.0 µM 69% | [11]; at 1.2 µM -2% | [11]; at 3.7 µM -21% | [11]; at 11.0 µM -15% | [11]; at 33.0 µM -20% | [12]; at 1.2 µM 26% | [12]; at 3.7 µM 23% | [12]; at 11.0 µM 21% | [12]; at 33.0 µM 11% | [13]; [16] -11% | [13]; [17] 32% | [13]; at 50.0 µM 55.7% | [14]; at 1.2 µM 4% | [14]; at 3.7 µM 9% | [14]; at 11.0 µM -5% | [14]; at 33.0 µM 9% | [14]; at 100.0 µM 64%
active: [1]; at 100.0 µM 78% | [5]; at 100.0 µM 72% | [9]; [17] 78% | [9]; at 100.0 µM 71% | [11]; at 100.0 µM 76% | [12]; at 100.0 µM 84%

CN(C)Cc1cccc(CN(C)C)[c]1[Sn]([Br])([c]1ccccc1)[c]1ccccc1
inactive: [1]; at 1.2 µM 28% | [1]; at 3.7 µM 45% | [1]; at 11.0 µM 57% | [2]; at 1.2 µM 20% | [2]; at 3.7 µM 36% | [2]; at 11.0 µM 49% | [2]; at 33.0 µM 58% | [3]; at 1.2 µM 30% | [3]; at 3.7 µM 62% | [3]; [16] 44% | [3]; at 11.0 µM 69% | [4]; at 1.2 µM 2% | [4]; at 3.7 µM 22% | [4]; [16] 47% | [4]; at 11.0 µM 42% | [4]; at 33.0 µM 56% | [5]; at 1.2 µM -3% | [5]; at 3.7 µM 17% | [5]; at 11.0 µM 27% | [6]; [16] 18% | [7]; at 1.2 µM -8% | [7]; at 3.7 µM 1% | [7]; at 11.0 µM 15% | [7]; at 33.0 µM 30% | [8]; [16] 13% | [8]; [17] 66% | [9]; at 1.2 µM -7% | [9]; at 3.7 µM 6% | [9]; [16] 32% | [9]; at 11.0 µM 18% | [9]; at 33.0 µM 50% | [10]; at 1.2 µM 10% | [10]; at 3.7 µM 13% | [10]; at 11.0 µM 41% | [11]; at 1.2 µM -2% | [11]; at 3.7 µM 23% | [11]; at 11.0 µM 37% | [11]; at 33.0 µM 60% | [12]; at 1.2 µM 8% | [12]; at 3.7 µM 44% | [12]; at 11.0 µM 66% | [13]; [16] 44% | [14]; at 1.2 µM 42% | [14]; at 3.7 µM 67%
active: [1]; at 33.0 µM 74% | [1]; at 100.0 µM 97% | [2]; at 100.0 µM 96% | [3]; at 33.0 µM 82% | [3]; [17] 94% | [3]; at 50.0 µM 81.8% | [3]; at 100.0 µM 97% | [4]; [17] 98% | [4]; at 50.0 µM 86.2% | [4]; at 100.0 µM 94% | [5]; at 33.0 µM 78% | [5]; at 100.0 µM 97% | [6]; [17] 95% | [6]; at 50.0 µM 88.8% | [7]; at 100.0 µM 91% | [8]; at 50.0 µM 86.9% | [9]; [17] 95% | [9]; at 50.0 µM 88.8% | [9]; at 100.0 µM 95% | [10]; at 33.0 µM 87% | [10]; at 100.0 µM 97% | [11]; at 100.0 µM 96% | [12]; at 33.0 µM 81% | [12]; at 100.0 µM 97% | [13]; [17] 98% | [13]; at 50.0 µM 90.7% | [14]; at 11.0 µM 74% | [14]; at 33.0 µM 82% | [14]; at 100.0 µM 97%
